According to paper PMC4081100, “A DNA-binding-site landscape and regulatory network analysis for NAC transcription factors in Arabidopsis thaliana”:

Key:
Assay in all cases: universal protein binding microarray (PBM); transcription factors of Arabidopsis thaliana; high values mean tight binding
GST-ANAC055(1-171) = target: T1, GST-ANAC055(1-171) (Arabidopsis thaliana, UniProt Q9LDY8 1-171); settings: protein: recombinant; tags: GST; chain copies: 2; dsDNA, one strand shown
T1 sequence: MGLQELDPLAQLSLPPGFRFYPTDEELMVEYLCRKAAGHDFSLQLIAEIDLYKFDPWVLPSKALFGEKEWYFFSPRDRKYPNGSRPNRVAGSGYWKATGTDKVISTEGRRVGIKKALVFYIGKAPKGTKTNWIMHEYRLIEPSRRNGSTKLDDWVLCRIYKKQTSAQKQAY
How it was run: (§1)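 Binding is expressed as the normalised enrichment score (E-score). Proteins carrying a GST tag, whether NAC-domain, full-length or DNA-binding-domain forms, were induced in cells, and zinc acetate was added for zinc-finger proteins. After purification on glutathione–Sepharose 4B and quantification by A280 or anti-GST western blot, each was applied in duplicate at 200 to 500 nM final to custom all-10-mer Agilent 4 × 180K arrays made double-stranded by primer extension. Gapped and ungapped 8-mers were scored.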

[1] = target: T2, GST-ANAC092(1-285) full length (Arabidopsis thaliana, UniProt Q9FKA0 1-285); settings: protein: recombinant; tags: GST; chain copies: 2; dsDNA, one strand shown
T2 sequence: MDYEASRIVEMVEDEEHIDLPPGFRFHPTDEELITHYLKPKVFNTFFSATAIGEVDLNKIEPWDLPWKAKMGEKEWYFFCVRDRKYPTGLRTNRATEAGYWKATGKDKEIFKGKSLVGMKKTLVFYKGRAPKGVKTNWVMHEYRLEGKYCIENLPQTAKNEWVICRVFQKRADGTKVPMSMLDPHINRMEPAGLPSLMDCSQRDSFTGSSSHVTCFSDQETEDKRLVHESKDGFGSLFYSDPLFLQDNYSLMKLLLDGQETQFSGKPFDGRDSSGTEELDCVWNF
How it was run: as §1

GST-NST2(1-184) = target: T3, GST-NST2(1-184) (Arabidopsis thaliana, UniProt Q9M274 1-184); settings: protein: recombinant; tags: GST; chain copies: 2; dsDNA, one strand shown
T3 sequence: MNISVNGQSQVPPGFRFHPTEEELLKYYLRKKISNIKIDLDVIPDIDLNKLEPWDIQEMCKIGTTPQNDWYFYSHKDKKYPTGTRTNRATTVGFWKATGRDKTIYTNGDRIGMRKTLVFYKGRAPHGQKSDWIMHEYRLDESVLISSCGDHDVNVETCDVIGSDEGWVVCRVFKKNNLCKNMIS
How it was run: as §1

GST-SND1(1-203) = target: T4, GST-SND1(1-203) (Arabidopsis thaliana, UniProt Q9LPI7 1-203); settings: protein: recombinant; tags: GST; chain copies: 2; dsDNA, one strand shown
T4 sequence: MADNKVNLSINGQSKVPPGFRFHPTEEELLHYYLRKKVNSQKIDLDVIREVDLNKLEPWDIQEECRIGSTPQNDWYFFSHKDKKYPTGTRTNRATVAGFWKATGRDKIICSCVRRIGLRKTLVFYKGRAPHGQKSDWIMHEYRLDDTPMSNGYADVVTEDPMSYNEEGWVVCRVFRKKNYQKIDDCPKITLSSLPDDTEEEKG
How it was run: as §1

GST-WRKY1(266-371) = GST-WRKY1(266-371) (Arabidopsis thaliana, UniProt Q9SI37 266-371); settings: protein: recombinant; tags: GST; dsDNA, one strand shown
How it was run: as §1

GST-NAP(1-166) = target: T5, GST-NAP(1-166) (Arabidopsis thaliana, UniProt O49255 1-166); settings: protein: recombinant; tags: GST; chain copies: 2; dsDNA, one strand shown
T5 sequence: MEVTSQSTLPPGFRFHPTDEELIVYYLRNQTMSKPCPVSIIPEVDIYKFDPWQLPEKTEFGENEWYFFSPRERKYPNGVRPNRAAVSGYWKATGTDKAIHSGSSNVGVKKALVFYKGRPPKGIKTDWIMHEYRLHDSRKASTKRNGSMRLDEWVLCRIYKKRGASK
How it was run: as §1

GST-ANAC019 NAC domain = target: T6, GST-ANAC019 NAC domain (Arabidopsis thaliana, UniProt Q9C932 14-162); settings: protein: recombinant; tags: GST; chain copies: 2; dsDNA, one strand shown
T6 sequence: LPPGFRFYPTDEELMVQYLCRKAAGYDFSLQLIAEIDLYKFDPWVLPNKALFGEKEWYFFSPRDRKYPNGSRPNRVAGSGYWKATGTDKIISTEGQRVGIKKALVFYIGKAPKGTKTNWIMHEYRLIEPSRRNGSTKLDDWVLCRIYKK
How it was run: as §1

GST-NTL8 NAC domain = target: T7, GST-NTL8 NAC domain (Arabidopsis thaliana, UniProt Q9XIN7 14-156); settings: protein: recombinant; tags: GST; chain copies: 2; dsDNA, one strand shown
T7 sequence: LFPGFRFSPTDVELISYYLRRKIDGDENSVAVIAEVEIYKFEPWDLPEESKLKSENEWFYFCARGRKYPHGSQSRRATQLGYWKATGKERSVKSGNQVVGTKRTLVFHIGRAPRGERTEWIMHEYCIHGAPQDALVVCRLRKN
How it was run: as §1

GST-ANAC092(1-176) = target: T8, GST-ANAC092(1-176) (Arabidopsis thaliana, UniProt Q9FKA0 1-176); settings: protein: recombinant; tags: GST; chain copies: 2; dsDNA, one strand shown
T8 sequence: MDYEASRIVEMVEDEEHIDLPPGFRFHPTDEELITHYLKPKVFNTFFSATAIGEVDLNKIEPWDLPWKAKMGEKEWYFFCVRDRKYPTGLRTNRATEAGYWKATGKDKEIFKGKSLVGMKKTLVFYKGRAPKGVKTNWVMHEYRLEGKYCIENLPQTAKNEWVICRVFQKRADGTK
How it was run: as §1

GST-ATAF1 NAC domain = target: T9, GST-ATAF1 NAC domain (Arabidopsis thaliana, UniProt Q39013 7-158); settings: protein: recombinant; tags: GST; chain copies: 2; dsDNA, one strand shown
T9 sequence: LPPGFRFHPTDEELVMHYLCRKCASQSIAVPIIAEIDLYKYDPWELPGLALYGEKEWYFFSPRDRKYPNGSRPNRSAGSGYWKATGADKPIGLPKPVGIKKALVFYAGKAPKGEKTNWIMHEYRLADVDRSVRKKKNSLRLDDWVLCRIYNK
How it was run: as §1

GST-NTL6(1-168) = GST-NTL6(1-168) (Arabidopsis thaliana, UniProt Q9SCK6 1-168); settings: protein: recombinant; tags: GST; chain copies: 2; dsDNA, one strand shown
How it was run: as §1

Sequence of GST-WRKY1(266-371) (Q9SI37 266-371): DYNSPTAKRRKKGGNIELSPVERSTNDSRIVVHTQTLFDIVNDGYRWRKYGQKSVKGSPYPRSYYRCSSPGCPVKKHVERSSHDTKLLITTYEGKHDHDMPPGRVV
Sequence of GST-NTL6(1-168) (Q9SCK6 1-168): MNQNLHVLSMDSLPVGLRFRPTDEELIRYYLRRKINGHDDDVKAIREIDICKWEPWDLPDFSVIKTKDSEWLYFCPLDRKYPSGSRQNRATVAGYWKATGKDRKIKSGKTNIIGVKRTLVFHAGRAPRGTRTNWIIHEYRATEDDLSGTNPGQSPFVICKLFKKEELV

GTCAAAGA gave a binding signal (GST-ANAC055(1-171)) of 0.078 E-score, a binding signal [1] of 0.0725 E-score and a binding signal (GST-NST2(1-184)) of 0.053 E-score. The binding signal (GST-SND1(1-203)) was 0.167 E-score and the binding signal (GST-WRKY1(266-371)) was 0.469 E-score.
Sequence ACGTTGAC has a binding signal [1] of 0.144 E-score, a binding signal (GST-NAP(1-166)) of 0.0955 E-score and a binding signal (GST-SND1(1-203)) of 0.127 E-score. The binding signal (GST-WRKY1(266-371)) was 0.489 E-score.
CTGACTTC gave a binding signal (GST-ANAC019 NAC domain) of 0.0546 E-score, a binding signal (GST-NTL8 NAC domain) of 0.113 E-score and a binding signal (GST-SND1(1-203)) of 0.0589 E-score. The binding signal (GST-WRKY1(266-371)) was 0.412 E-score.
Work on CTTTGACC yielded a binding signal (GST-ANAC092(1-176)) of 0.051 E-score, a binding signal (GST-SND1(1-203)) of 0.0526 E-score and a binding signal (GST-WRKY1(266-371)) of 0.488 E-score.
Work on TCAGTCAA yielded a binding signal (GST-ATAF1 NAC domain) of 0.0626 E-score, a binding signal (GST-NTL8 NAC domain) of 0.0655 E-score and a binding signal (GST-SND1(1-203)) of 0.0688 E-score. The binding signal (GST-WRKY1(266-371)) was 0.473 E-score.
With GGGGGAAA the binding signal (GST-ANAC092(1-176)) was 0.117 E-score, the binding signal (GST-NTL6(1-168)) was 0.314 E-score and the binding signal (GST-ANAC019 NAC domain) was 0.12 E-score. For the same sequence, the binding signal [1] was 0.139 E-score, the binding signal (GST-NTL8 NAC domain) was 0.472 E-score and the binding signal (GST-SND1(1-203)) was 0.147 E-score.
Sequence GAAGTAAC has a binding signal (GST-ANAC092(1-176)) of 0.249 E-score, a binding signal (GST-NTL6(1-168)) of 0.381 E-score and a binding signal (GST-ANAC055(1-171)) of 0.106 E-score. For the same sequence, the binding signal (GST-ATAF1 NAC domain) was 0.0921 E-score, the binding signal [1] was 0.325 E-score and the binding signal (GST-NST2(1-184)) was 0.301 E-score. It also gave a binding signal (GST-NTL8 NAC domain) of 0.413 E-score and a binding signal (GST-SND1(1-203)) of 0.333 E-score.
Work on ACCGTTGA yielded a binding signal (GST-ANAC092(1-176)) of 0.112 E-score, a binding signal [1] of 0.205 E-score and a binding signal (GST-NAP(1-166)) of 0.132 E-score. It also gave a binding signal (GST-SND1(1-203)) of 0.123 E-score and a binding signal (GST-WRKY1(266-371)) of 0.404 E-score.
Work on TCAAGTCA yielded a binding signal (GST-ANAC055(1-171)) of 0.0629 E-score, a binding signal (GST-ATAF1 NAC domain) of 0.0801 E-score and a binding signal [1] of 0.196 E-score. The binding signal (GST-NST2(1-184)) was 0.057 E-score, the binding signal (GST-SND1(1-203)) was 0.171 E-score and the binding signal (GST-WRKY1(266-371)) was 0.453 E-score.
CTTGACCC showed a binding signal (GST-NTL8 NAC domain) of 0.0908 E-score, a binding signal (GST-SND1(1-203)) of 0.0887 E-score and a binding signal (GST-WRKY1(266-371)) of 0.477 E-score.
For GTCAAGAA, the binding signal (GST-ANAC092(1-176)) was 0.0716 E-score, the binding signal (GST-ANAC055(1-171)) was 0.0615 E-score and the binding signal (GST-ATAF1 NAC domain) was 0.114 E-score. It also gave a binding signal [1] of 0.124 E-score, a binding signal (GST-NAP(1-166)) of 0.0595 E-score and a binding signal (GST-NST2(1-184)) of 0.0986 E-score. For the same sequence, the binding signal (GST-SND1(1-203)) was 0.052 E-score and the binding signal (GST-WRKY1(266-371)) was 0.436 E-score.
Work on CCTTTGAC yielded a binding signal (GST-NTL8 NAC domain) of 0.0589 E-score, a binding signal (GST-SND1(1-203)) of 0.101 E-score and a binding signal (GST-WRKY1(266-371)) of 0.475 E-score.
